# PubChem BioAssay (NCI)
# The panel holds about 83,000 compounds, 20% with a hit somewhere; the sample as a whole holds those more often.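 48-hour exposure, single concentration, 96-well plates; percent growth endpoint where 0 means no net growth. Active: below 10.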 Unmarked numbers belong to inactive results. Activity calls are given as the source filed them.
# System: IGROV1 ovarian
# Test: NCI-60 one-dose screen, 48 h (100 = growth as untreated, 0 = no growth, -100 = all killed)
# Settings: 10 µM unless noted
# Method: Growth inhibition of the IGROV1 human tumor cell line is measured as a screen for anti-cancer activity. Cells are grown in 96 well plates and exposed to the test compound for 48 hours. Compounds are tested at a single concentration, which is 10^-5 M for most compounds. The reported endpoint is percent growth (GI% or GIPRCNT), where numbers from 0 - 100% represent growth inhibition, and numbers from -100% - 0 represent cell death. For example, a value of 40 represents 60% growth inhibition. A value of 0 means no net growth occurred over the course of the experiment. A value of -40 indicates 40% of cells at the beginning of the experiment died by the end of the experiment. A value of -100 means all cells are dead at the end of the experiment.
# NCI-60 Human Tumor Cell Lines Screen was performed using the standard one-dose NCI protocol, which is described in more detail at https://dtp.cancer.gov/discovery_development/nci-60/default.htm.
# Compounds with GIPRCNT values below 10 were considered active. Activity score was based on GIPRCNT using the following formula: […]
# Score is 0 for GIPRCNT values of 100 or above, 50 for GIPRCNT values of 0, and 100 for GIPRCNT values of -100.
row,Structure (SMILES),growth
1,O=[N+]([O-])c1ccccc1C(O)Cc1ccc2ccccc2n1 (stereo not given),80.5%
2,O=C(Oc1ccc[nH]c1=O)c1cc([N+](=O)[O-])cc([N+](=O)[O-])c1,162%
3,N=C(N)c1ccc(-c2ccc(/C=C/c3ccccc3)s2)cc1,-62.6% (active)
4,CN(C)CCn1cc(-c2ccc3c(Nc4ccc(CC(=O)Nc5cccc(F)c5)cc4)ncnc3c2)cn1,-65.3% [30 µM] (active)
5,O=c1ccn(C2OC(F)(CO)C(O)C2F)c(=O)[nH]1 (stereo not given),112%
6,COc1ccc(-c2nnc(SCC(=O)NC3=NN=C(c4ccccc4)CS3)o2)cc1,108%
7,CC(C)OC(=O)OCOP(=O)(OCOC(=O)OC(C)C)C1CCCN(O)C1=O (stereo not given),9.36% (active)
8,COc1ccc(-c2nnc(-c3ccc4c(c3)nc(-c3ccccc3)n4C3CCCCC3)o2)cc1,89.4%
9,COc1ccc(N(C)c2nc(Cl)nc3cnn(C)c23)cc1,23.7%
10,Cc1ccc(NC(=O)C(Cl)Cl)cc1,95.4%
11,O=C1Nc2ccccc2/C1=N/N=C/c1ccsc1,101%
12,Cc1nn(-c2ccccc2)c2c1C(c1ccc([N+](=O)[O-])cc1)C(C#N)=C(N)O2 (stereo not given),82.9%
13,O[C@H]1CO[C@H]2[C@@H]1OC[C@@H]2Oc1ccc(Nc2nc(Nc3ccc(F)c(Cl)c3)ncc2F)cc1Cl,102%
14,CC(C)(C)c1ccc(C(=O)Nc2sc3c(c2C(N)=O)CCC(=O)C3)cc1,-21.6% (active)
15,O=C1C(Cl)C(c2ccccc2Cl)N1n1cnnc1 (stereo not given),91.5%
16,COc1cc(C2C=C(c3cccc(NC(C)=O)c3)Nc3ncnn32)cc(OC)c1OC (stereo not given),30.4%
17,CC(=[N-])N1CCC[C@@H](Nc2c3ccccc3nc3ccccc23)C1.[Cl][Pt].[NH-]CCC[NH-],17.2%
18,Nc1c(C(=O)c2ccc(Cl)s2)sc2nc3c(cc12)CCCC3,104%
19,COc1cc(-c2cccc([N+](=O)[O-])c2)c(-c2nc(-c3ccccc3)c(-c3ccccc3)n2C2CC2)cc1OC,78.5%
20,O=c1[nH]c(NCc2nnnn2-c2ccc(Br)cc2)nc2sc3c(c12)CCCC3,104%

row,Structure (SMILES),growth
1,CCCN1CCN(c2ccc3nc(-c4ccc5nc(-c6ccc(OCC)c(OCC)c6)[nH]c5c4)[nH]c3c2)CC1,-13.2% (active)
2,Cc1c2c(cn1Cc1ccccc1)CCc1cn(C)nc1-2,102%
3,O=C(CC1Sc2ccccc2NC1=O)NNc1ccc(F)cc1 (stereo not given),70.3%
4,Cc1[nH]c(-c2nc3ccccc3[nH]2)c(C)c1C(=O)N1CCOCC1,99.4%
5,NC(=O)CC1(O)C=C(Br)C(=O)C(Br)=C1,82.2%
6,O=[N+]([O-])c1ccc2[nH]cc(-c3c4ccsc4cc4[nH]c5ccc([N+](=O)[O-])cc5c34)c2c1,21.9%
7,COc1cc(-c2ccc(-c3ccc(C(=N)N)nc3)s2)cc(OC)c1OC,62.5%
8,COc1ccc(/C=C2\COc3ccc(O)c(O)c3C2=O)c(OC)c1,31.3%
9,COc1ccc(-c2nc3ccccn3c2/C=C/C(=O)c2cc(OC)c(OC)c(OC)c2)cc1,61.6%
10,Cl.[Pt].[c-]1ccccc1-c1ccccn1.c1ccc(P(c2ccccc2)C([PH+](c2ccccc2)c2ccccc2)[PH+](c2ccccc2)c2ccccc2)cc1,17.2%
11,COc1ccc(OC)c(Nc2nc3nonc3nc2Nc2cccc(Br)c2)c1,46.1%
12,O=C(CC12CC3CC(CC(C3)C1)C2)NCCOCCOCCNC(=O)c1cc2c(o1)C(=O)c1ccccc1C2=O,-43.9% (active)
13,COc1ccc(/C=C(\C#N)n2nnc3cc(F)c(F)cc32)c(OC)c1OC,68.8%
14,CN(C)CCOC(=O)Nc1ccc(Cl)cc1,103%
15,CC(C)CCC[C@@H](C)[C@H]1CCC2C3=CCn4c(=O)ccc(=O)n4C3CC[C@@]21C (stereo not given in full),-82.4% (active)
16,N#Cc1c(-c2ccccc2)nc(SCC2CO2)nc1N1CCOCC1 (stereo not given),38.1%
17,Cc1ccc(Nc2ccc(Nc3ccc(C)cc3S(=O)(=O)O)c3c2C(=O)c2ccccc2C3=O)c(S(=O)(=O)O)c1,114%
18,CN1C[C@@H](c2ccc(Cl)cc2)[C@]2(NC(=S)N(c3ccc(F)c(Cl)c3)C2=O)[C@@]12C(=O)NC1C=CC(Cl)=C[C@H]12 (stereo not given in full),41.9%
19,CCN(CC)N=Nc1nn(C(=O)Nc2ccc(Cc3ccccc3)cc2)c2ccc(Cl)cc12,88%
20,COc1cc(C(=O)Nc2cc(O)c(CC=C(C)C)c(O)c2)cc2c1O[C@]1(C)CC[C@@H](O)C(C)(C)[C@H]1C2,61.1%
